Source: PubChem (National Center for Advancing Translational Sciences (NCATS))
Shown are actives, neighbours in structure and some others; about 19% of the full set was active somewhere.
Pf growth 96h – P. falciparum growth inhibition at 96 hours; Potency, µM (titrated, usually from 28.7 µM), most hits filed as inhibitors; 6.9% of 320,000 active; P. falciparum luciferase reporter growth, 96 h
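Parasite growth measured via integrated firefly luciferase reporter in P. falciparum. Infected erythrocytes at 2% hematocrit, 0.05% parasitemia final were treated 96 hours at 37 C under 5% CO2, and luminescence was read.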
SARS PLP yeast – inhibitors of SARS-CoV papain-like protease in yeast; Potency, µM (top dose mostly 32.9 µM), most hits filed as activators; 0.19% of 330,000 active; S. cerevisiae expressing SARS-CoV PLpro, growth rescue; calls by dose curve; further: nearly all actives have a fitted effect of over 55% in size
Cycloheximide cs – affects cycloheximide protein synthesis inhibition readout, counter-screen; 12% of 300,000 active; max response, %; cell reporter, cycloheximide protein synthesis inhibition counterscreen; AID 2314; in the data active means max response mostly above about 13%, no sharp cut-off; inactive means mostly below about 14%; further: read at 38.3 µM for the half of the compounds with a filed dose
Shiga inhibitor – Shiga toxin inhibition; Vero cells, Shiga toxin protein synthesis inhibition reporter; inhibition, % at 38.7 µM; 9.2% of 290,000 active; in the data active means inhibition mostly above about 28%, no sharp cut-off; inactive means mostly below about 43%
AMA1 RON2 block – inhibitors of Plasmodium falciparum AMA1-RON2 interaction; AID 720542; Potency, µM (doses to about 58.2 µM), most hits filed as inhibitors; AlphaScreen AMA1-biotinylated RON2 peptide binding; 0.2% of 360,000 active; further: nearly all actives have a fitted effect of over 45% in size
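AMA1 (3D7) with his tag at 25 nM final met compounds first, then biotinylated RON2 peptide at 25 nM; detection used donor plus acceptor beads, 10 µg/mL apiece, read by AlphaScreen after 30 min at room temperature.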
Pf growth 48h – inhibits P. falciparum growth in the first generation, 48 h; AID 504832; 5.9% of 310,000 active; Potency, µM (highest dose often 28.7 µM), most hits filed as inhibitors; P. falciparum luciferase growth in erythrocytes, 48 h
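Read-out is firefly luciferase luminescence from an integrated reporter in P. falciparum, so falling signal marks reduced parasite growth. Infected erythrocytes were at 2% hematocrit and 0.1% parasitemia (final) in Albumax-supplemented RPMI 1640.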
Hits are given with their value; [ ] = remark or other dose. Unless noted, the call rests on the fitted dose curve; in most records, active means well fitted curve in the direction sought with a large enough effect; inconclusive means small, poorly fitted or top-dose-only effect, or another doubt; inactive means no such curve, though single readings can be large; an effect the other way counts as inactive or inconclusive.

What do the screens show for `CCCOc1ccc(N2C(=O)CC(SCCN)C2=O)cc1` (centres undefined)?
Pf growth 96h: inconclusive; SARS PLP yeast: inactive; Cycloheximide cs: 50; Shiga inhibitor: 93; AMA1 RON2 block: 3.5µM; Pf growth 48h: inactive

How did COc1ccc(OCC2CCNCC2)cc1 do in these assays?
Pf growth 96h: inactive; SARS PLP yeast: inactive; Cycloheximide cs: 32.9; Shiga inhibitor: 38.7; AMA1 RON2 block: inactive; Pf growth 48h: inactive

How did CSc1nc2c(cc1C#N)C(=O)CC(C)(C)C2 do in these assays?
Pf growth 96h: inconclusive; SARS PLP yeast: inactive; Cycloheximide cs: inactive; Shiga inhibitor: inactive; AMA1 RON2 block: inactive; Pf growth 48h: inactive

How did COc1cc(O)c(CCC(=O)c2ccc(OC)c(OC)c2)c(OC)c1 do in these assays?
Pf growth 96h: inconclusive; SARS PLP yeast: inactive; Cycloheximide cs: inactive; Shiga inhibitor: inactive; AMA1 RON2 block: inactive; Pf growth 48h: inactive

What do the screens show for `Cc1n[nH]c(C)c1CCC(=O)N/N=C/c1c(C)[nH]c2ccccc12`?
Pf growth 96h: inactive; SARS PLP yeast: inactive; Cycloheximide cs: inactive; Shiga inhibitor: inactive; AMA1 RON2 block: inactive; Pf growth 48h: inactive

How did C=CCn1c(-c2cccc(OCC)c2)n[nH]c1=S do in these assays?
Pf growth 96h: inactive; SARS PLP yeast: inactive; Cycloheximide cs: inactive; Shiga inhibitor: inactive; AMA1 RON2 block: inactive; Pf growth 48h: inactive

Results for COc1cc(C(=O)NN=Cc2ccc(N(C)C)cc2)cc(OC)c1OC ?
AMA1 RON2 block: inactive

What do the screens show for `O=C(Nc1ccc(Cl)c(Cl)c1)c1ccncc1`?
Pf growth 96h: 14.7µM; SARS PLP yeast: inactive; Cycloheximide cs: 30.6; Shiga inhibitor: 101.0; AMA1 RON2 block: inactive; Pf growth 48h: inactive

What do the screens show for `O=C(C[n+]1cn(C(F)F)c2ccccc21)c1ccc(Br)cc1`?
Pf growth 96h: inactive; SARS PLP yeast: inactive; Cycloheximide cs: 28.4; Shiga inhibitor: 62.4; AMA1 RON2 block: inactive; Pf growth 48h: inactive

What do the screens show for `O=C(NNC(=S)NC1CCCCC1)c1cccs1`?
Pf growth 96h: inactive; SARS PLP yeast: inconclusive; Cycloheximide cs: inactive; Shiga inhibitor: inactive; AMA1 RON2 block: inactive; Pf growth 48h: inactive

How did COC(=O)Nc1ccc2c(c1)N(C(=O)CCN(C)C)c1ccccc1CC2 do in these assays?
Pf growth 96h: 7.38µM; SARS PLP yeast: inactive; Cycloheximide cs: inactive; Shiga inhibitor: inactive; AMA1 RON2 block: inactive; Pf growth 48h: inactive

Results for CN1c2ccccc2C(=O)NC1c1ccc(Cl)cc1 (centres undefined) ?
Pf growth 96h: inactive; SARS PLP yeast: inactive; Cycloheximide cs: 12; Shiga inhibitor: inactive; AMA1 RON2 block: inactive; Pf growth 48h: inactive

How did CNC(=O)c1cc2ccc(OC)cc2oc1=O do in these assays?
SARS PLP yeast: inactive; Cycloheximide cs: 12; Shiga inhibitor: inactive; AMA1 RON2 block: inactive; Pf growth 48h: inactive

Results for C/C(CCC(C)C)=N\Nc1cc(C)c2ccccc2n1 ?
Pf growth 96h: 17µM; SARS PLP yeast: inactive; Cycloheximide cs: inactive; Shiga inhibitor: inactive; AMA1 RON2 block: inactive; Pf growth 48h: inconclusive

How did NNc1nc(-c2ccccc2Cl)nc2sc3c(c12)CCCC3 do in these assays?
Pf growth 96h: inconclusive; SARS PLP yeast: inactive; Cycloheximide cs: 46; Shiga inhibitor: 52; AMA1 RON2 block: inactive; Pf growth 48h: inconclusive

How did COC(=O)C[C@H]1C[C@H]2c3cc(NS(=O)(=O)c4ccc(OC)cc4)ccc3O[C@H]2[C@H](CO)O1 do in these assays?
AMA1 RON2 block: inactive

What do the screens show for `Cc1ccc(NC2OC(C(O)CO)C(O)C2O)cc1[N+](=O)[O-]` (centres undefined)?
Pf growth 96h: inconclusive; SARS PLP yeast: inactive; Cycloheximide cs: inactive; Shiga inhibitor: inactive; AMA1 RON2 block: inactive; Pf growth 48h: inactive

What do the screens show for `Cc1[nH][nH]c(=O)c1C(c1ccc(Cl)cc1)c1c(C)[nH][nH]c1=O`?
Pf growth 96h: inactive; SARS PLP yeast: inactive; Cycloheximide cs: inactive; Shiga inhibitor: inactive; AMA1 RON2 block: inactive; Pf growth 48h: inactive

What do the screens show for `COc1ccccc1OCC(=O)Nc1nc2c(s1)CCCC2`?
Pf growth 96h: inactive; SARS PLP yeast: inactive; Cycloheximide cs: 49; Shiga inhibitor: 78; AMA1 RON2 block: inactive; Pf growth 48h: inactive

How did O=C(Nc1ccc(N2CCCC2)c(Cl)c1)c1ccco1 do in these assays?
Pf growth 96h: inactive; SARS PLP yeast: inactive; Cycloheximide cs: 32; Shiga inhibitor: 92; AMA1 RON2 block: inactive; Pf growth 48h: inactive

Results for CSc1ccc(/C=N/NC(=O)COc2ccc(Br)cc2Cl)cc1 ?
Pf growth 96h: inconclusive; SARS PLP yeast: inactive; Cycloheximide cs: inactive; Shiga inhibitor: inactive; AMA1 RON2 block: inactive; Pf growth 48h: inactive

What do the screens show for `O=C(O)C1CCCCC1C(=O)NCc1ccccc1` (centres undefined)?
Pf growth 96h: inactive; SARS PLP yeast: inactive; Cycloheximide cs: inactive; Shiga inhibitor: inactive; AMA1 RON2 block: inactive

How did OCCCC1CCCN(Cc2cn[nH]c2-c2ccc(F)cc2F)C1 (centres undefined) do in these assays?
Pf growth 96h: 7.38µM; SARS PLP yeast: inactive; Cycloheximide cs: inactive; Shiga inhibitor: inactive; AMA1 RON2 block: inactive; Pf growth 48h: inactive

What do the screens show for `C[C@@]12CCC=C[C@H]1[C@H](c1ccc3ccccc3c1Br)N(Cc1ccccc1)C2=O`?
Pf growth 96h: 10µM; SARS PLP yeast: inactive; Cycloheximide cs: inactive; Shiga inhibitor: inactive; AMA1 RON2 block: inactive; Pf growth 48h: 9.3µM

What do the screens show for `Cc1c(NC(=O)C(C)C)cccc1-c1nc2ncccc2o1`?
Pf growth 96h: 9.3µM; SARS PLP yeast: inconclusive; Cycloheximide cs: inactive; Shiga inhibitor: inactive; AMA1 RON2 block: inactive; Pf growth 48h: inactive

What do the screens show for `CCOC(=O)C1(c2ccccc2)CCN(CCC(C#N)(c2ccccc2)c2ccccc2)CC1`?
Pf growth 96h: 1.9µM; AMA1 RON2 block: inactive; Pf growth 48h: 1.9µM

How did CC(C)c1ccc(C2CC(c3ccc(Br)cc3)=NN2C(N)=S)cc1 (centres undefined) do in these assays?
Pf growth 96h: inconclusive; SARS PLP yeast: inactive; Cycloheximide cs: inactive; Shiga inhibitor: active; AMA1 RON2 block: inactive; Pf growth 48h: inconclusive

How did COc1ccc(-c2nnn(CC(=O)N(CC3CCCO3)C(C(=O)NC(C)(C)C)c3ccco3)n2)cc1OC (centres undefined) do in these assays?
Pf growth 96h: inactive; SARS PLP yeast: inactive; Cycloheximide cs: inactive; Shiga inhibitor: inactive; AMA1 RON2 block: inactive; Pf growth 48h: inconclusive

What do the screens show for `CCCCOc1ccc(/C=C(\C(=O)O)c2ccc(S(=O)(=O)N3CCCC3)s2)cc1`?
SARS PLP yeast: inactive; AMA1 RON2 block: inactive

What do the screens show for `CC(C)(C)S(=O)N1Cc2cc(=O)n(Cc3ccccc3)c(CCO)c2[C@H]1CCO` (some centres undefined)?
AMA1 RON2 block: inactive

How did O=C(CCc1ccccc1)NCC(=O)N/N=C/c1ccc2c(c1)OCO2 do in these assays?
Pf growth 96h: inactive; SARS PLP yeast: inactive; Cycloheximide cs: 19.2; Shiga inhibitor: 53.2; AMA1 RON2 block: inactive; Pf growth 48h: inactive
